A short description of assay [1]: qHTS of pediatric cancer cell lines to identify multiple opportunities for drug repurposing: Primary screen for BT-37 cells (AID 1347094). Further: potency means the concentration at half of the fitted maximal effect. In short, it runs like this:
(§1)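 Luminescence from CellTiter-Glo served as readout of metabolically active cells after 48 h compound exposure. Titrations: MIPE 11-point, from 0.78 nM; NPC 8-point, from 0.59 nM (final). Concentration-response curves came straight from the primary screen.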

Assay [2] can be described thus: qHTS of pediatric cancer cell lines to identify multiple opportunities for drug repurposing: Primary screen for U-2 OS cells (AID 1347096). Further: nearly all actives have a fitted effect of over 50% in size. Summed up: (§2)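 Cells (500-1,000/well) rested 5 h, then received compounds for 48 h; metabolically active cells were measured by CellTiter-Glo luminescence. Final concentrations spanned up to 46 µM (MIPE, 11-point) or 0.59 nM-46 µM (NPC, 8-point) in primary screens, 11-point in follow-ups.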

Assay [3] is described as follows: qHTS of pediatric cancer cell lines to identify multiple opportunities for drug repurposing: Primary screen for BT-12 cells (AID 1347101). Further: nearly all actives have a fitted effect of over 25% in size. Further: potency means the concentration at half of the fitted maximal effect. In short, it runs like this: as §2
For orientation: In qHTS, concentration-response curves come from the screen itself.

A short description of assay [4]: qHTS of pediatric cancer cell lines to identify multiple opportunities for drug repurposing: Primary screen for RD cells (AID 1347104). Further: nearly all actives have a fitted effect of over 55% in size. Further: potency means the concentration at half of the fitted maximal effect. In short, it runs like this: as §1
Assay [5] is described as follows: qHTS of pediatric cancer cell lines to identify multiple opportunities for drug repurposing: Primary screen for MG 63 (6-TG R) cells (AID 1347105). Further: nearly all actives have a fitted effect of over 50% in size. Further: potency means the concentration at half of the fitted maximal effect. Summed up:
as §1

Assay [6] in a line: qHTS of pediatric cancer cell lines to identify multiple opportunities for drug repurposing: Primary screen for control Hh wild type fibroblast cells (AID 1347106).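 Further: series mostly up to about 46 µM; a drop in luminescence marks cytotoxicity and a rise apparent proliferation; nearly all actives have a fitted effect of over 55% in size.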 Summed up:
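Cells (500-1,000/well) in growth media were settled 5 h at 37 degrees C, then given compounds for 48 h. Viability was read as CellTiter-Glo luminescence. Primary runs used MIPE at 11 points (0.78 nM-46 µM) and NPC at 8 points (0.59 nM-46 µM); follow-ups used 11 points.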

A short description of assay [7]: qHTS of pediatric cancer cell lines to identify multiple opportunities for drug repurposing: Primary screen for Rh18 cells (AID 1347102). Further: nearly all actives have a fitted effect of over 65% in size. Further: potency means the concentration at half of the fitted maximal effect. In short, it runs like this: as §2
Assay [8] can be described thus: qHTS of pediatric cancer cell lines to identify multiple opportunities for drug repurposing: Primary screen for OHS-50 cells (AID 1347103). Further: nearly all actives have a fitted effect of over 40% in size. Further: potency means the concentration at half of the fitted maximal effect. In short, it runs like this: as §2
Assay [9] is described as follows: qHTS of pediatric cancer cell lines to identify multiple opportunities for drug repurposing: Primary screen for Rh30 cells (AID 1347107). Further: nearly all actives have a fitted effect of over 75% in size. Further: potency means the concentration at half of the fitted maximal effect. In short, it runs like this:
as §2

A short description of assay [10]: qHTS of pediatric cancer cell lines to identify multiple opportunities for drug repurposing: Primary screen for Saos-2 cells (AID 1347097). Further: nearly all actives have a fitted effect of over 40% in size. Further: potency means the concentration at half of the fitted maximal effect. Summed up:
as §1

Assay [11] can be described thus: qHTS of pediatric cancer cell lines to identify multiple opportunities for drug repurposing: Confirmatory screen for NB1643 cells (AID 1347109). Further: nearly all actives have a fitted effect of over 45% in size. Further: potency means the concentration at half of the fitted maximal effect. In short, it runs like this: as §2
A short description of assay [12]: qHTS of pediatric cancer cell lines to identify multiple opportunities for drug repurposing: Confirmatory screen for A673 cells (AID 1347110).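 Further: cells exposed to compound for 48 h before the viability read; nearly all actives have a fitted effect of over 65% in size.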 Further: potency means the concentration at half of the fitted maximal effect. In short, it runs like this:
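A673 cells seeded at 500-1,000 cells/well, rested 5 h, then dosed; primary MIPE 11-point (0.78 nM to 46 µM), NPC (0.59 nM to 46 µM); confirmatory 11-point. CellTiter-Glo luminescence after 48 h.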

The nature of assay [13]: qHTS of pediatric cancer cell lines to identify multiple opportunities for drug repurposing: Confirmatory screen for BT-12 cells (AID 1347112). Further: nearly all actives have a fitted effect of over 55% in size. Further: potency means the concentration at half of the fitted maximal effect. Summed up:
as §2

Assay [14] in a line: qHTS of pediatric cancer cell lines to identify multiple opportunities for drug repurposing: Confirmatory screen for LAN-5 cells (AID 1347113). Further: nearly all actives have a fitted effect of over 65% in size. Further: potency means the concentration at half of the fitted maximal effect. Summed up: as §2
Assay [15] is described as follows: qHTS of pediatric cancer cell lines to identify multiple opportunities for drug repurposing: Primary screen for NB-EBc1 cells (AID 1347095). In short, it runs like this: as §1
The nature of assay [16]: qHTS of pediatric cancer cell lines to identify multiple opportunities for drug repurposing: Primary screen for NB1643 cells (AID 1347099). Further: nearly all actives have a fitted effect of over 50% in size. Further: potency means the concentration at half of the fitted maximal effect. In short, it runs like this:
as §1

Assay [17] in a line: qHTS of pediatric cancer cell lines to identify multiple opportunities for drug repurposing: Primary screen for Rh41 cells (AID 1347108). Further: nearly all actives have a fitted effect of over 70% in size. Further: potency means the concentration at half of the fitted maximal effect. Summed up:
as §1

Assay [18] is described as follows: qHTS of pediatric cancer cell lines to identify multiple opportunities for drug repurposing: Primary screen for SK-N-SH cells (AID 1347098). Further: nearly all actives have a fitted effect of over 65% in size. Further: potency means the concentration at half of the fitted maximal effect. Summed up:
as §2

Assay [19] is described as follows: qHTS of pediatric cancer cell lines to identify multiple opportunities for drug repurposing: Primary screen for LAN-5 cells (AID 1347100). Further: potency means the concentration at half of the fitted maximal effect. In short, it runs like this: as §2
The nature of assay [20]: qHTS of pediatric cancer cell lines to identify multiple opportunities for drug repurposing: Confirmatory screen for SK-N-MC cells (AID 1347111).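 Further: potency means the concentration at half of the fitted maximal effect; cells exposed to compound for 48 h before the readout; nearly all actives have a fitted effect of over 70% in size.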 Summed up:
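Seed 500-1,000 cells/well; rest 5 h at 37 degrees C. Pin-transfer compounds, 11-point titration. Incubate 48 h. Add CellTiter-Glo, 15 min RT, read luminescence.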

Each structure is given as a SMILES string. Values joined by “and” are separate entries in the source; they are usually repeats but may differ in a detail not shown here. Equal entries are not always repeated. Inconclusive results are not listed. Active and inactive are the calls of the source. The call rests on the fitted dose curve; in most records, active means well fitted curve in the direction sought with a large enough effect; inconclusive means small, poorly fitted or top-dose-only effect, or another doubt; inactive means no such curve, though single readings can be large; an effect the other way counts as inactive or inconclusive.

Take `CCn1c(C(=O)N(C2CC2)C2CC2)cc2c3c(ncn3C)c(Nc3cc(C)n(C)n3)nc21`: the Potency entry in assay [1], in [2], in assay [3], in assay [4], in assay [5] and in [6] was “inactive” in each case.
As for `C[C@H](NC(=O)c1sccc1OCc1ccc(Cl)cc1)c1ccccc1`, the Potency was 27.3 µM (active) in assay [1]; 19.3 µM (active) in assay [3]; 12.2 µM (active) in assay [8]; 29.6 µM (active) in assay [4]; 18.7 µM (active) in assay [9]. In addition, the Potency entry in assay [2], in [7] and in assay [6] was “inactive” each time.
Regarding `CC[C@]1(O)C[C@@H]2CN(CCc3c([nH]c4ccccc34)[C@@](C(=O)OC)(c3cc4c(cc3OC)N(C=O)[C@@H]3C45CCN4CC=C[C@](CC)([C@H]45)[C@@H](OC(C)=O)[C@]3(O)C(=O)OC)C2)C1` (some centres undefined), the Potency entry in [1], in [10], in assay [8], in [6], in assay [9] and in assay [11] was “inactive” each time. For the same compound, the Potency entry in [12], in assay [13] and in assay [14] was “inactive” throughout.
`N#CC(=C(N)Sc1ccccc1N)C(C#N)=C(N)Sc1ccccc1N`: the Potency entry in assay [15], in assay [2] and in [6] was “inactive” in each case. In addition, the Potency was 29.6 µM (active) in assay [10]; 20.9 µM (active) in [16]; 13.7 µM (active) in assay [3]; 27.3 µM (active) in [8]; 5.26 µM (active) in assay [4]; 18.7 µM (active) in assay [17].
In the case of `CC(C)n1cnc2c(NCCCCCCNC(=O)OC(C)(C)C)nc(NCCO)nc21`, the Potency entry in [15], in [2], in assay [10], in assay [18], in assay [16] and in [7] was “inactive” in each case. The Potency entry in assay [6] was “inactive”. In addition, the Potency in assay [4] is 33.2 µM (active).
On to `COc1ccc(-c2coc3cc(O)ccc3c2=O)cc1`, for which the Potency entry in assay [1], in assay [10], in assay [18], in [16], in [19] and in [3] was “inactive” each time. Moreover, the Potency entry in assay [7], in assay [8], in assay [4], in [5], in assay [6] and in assay [9] was “inactive” each time. Moreover, the Potency result in assay [17] is “inactive”.
On to `O=C(Nc1c(Cl)cncc1Cl)c1ccc(OC(F)F)c(OCC2CC2)c1`, for which the Potency entry in [1], in [2], in assay [19], in [3], in [7] and in [8] was “inactive” each time. In addition, the Potency entry in assay [4], in assay [5], in assay [6], in assay [9] and in assay [17] was “inactive” each time.
With `CN1CCN(CCOc2cc(OC3CCOCC3)c3c(Nc4c(Cl)ccc5c4OCO5)ncnc3c2)CC1`, the Potency in assay [1] was 7.69 µM (active); in assay [18] it was 13.6 µM (active); in assay [8], 17.2 µM (active); in [4], 20.9 µM (active). Further, the Potency result in [6] was “inactive”.
Regarding `CC1(C)S[C@H]2[C@H](NC(=O)[C@@H](N)c3ccc(O)cc3)C(=O)N2[C@@H]1C(=O)O`, the Potency was 6.85 µM (active) in [1]; 24.1 µM (active) in assay [18]; 1.18 µM (active) in [16]; 3.72 µM (active) in assay [19]; 2.96 µM (active) in assay [7]; 2.96 µM (active) in assay [4]. Also, the Potency in assay [5] and in [17] was 3.72 µM (active) in each case. The Potency entry in assay [6], in assay [11], in assay [12], in assay [13] and in assay [14] was “inactive” throughout.
Turning to `O=C(NCc1ccccc1)c1csc(Nc2ccncn2)n1`, the Potency in assay [1] is 17.2 µM (active); in assay [10] it was 11.8 µM (active); in assay [16] it was 13.2 µM (active); in assay [19], 13.2 µM (active); in assay [3], 19.3 µM (active); in [7], 23.5 µM (active). The Potency in [4] is 29.6 µM (active); in assay [5] it was 23.5 µM (active); in assay [17], 9.35 µM (active).
Take `Clc1ccc(-c2nc3sccn3c2C=NOCc2ccc(Cl)c(Cl)c2)cc1`: the Potency entry in assay [1], in [2], in assay [19], in assay [3], in [7] and in assay [8] was “inactive” in each case. In addition, the Potency result in assay [4], in assay [6] and in assay [9] was “inactive” each time.
Take `COc1ccc(C2Sc3ccccc3N(CCN(C)C)C(=O)C2OC(C)=O)cc1` (centres undefined): the Potency result in assay [1], in assay [2], in assay [3], in [7], in [8] and in [4] was “inactive” in each case. The Potency entry in [6], in assay [9] and in assay [17] was “inactive” each time.
As to `O=C(NOCC(O)CO)c1cc(Br)c(F)c(F)c1Nc1ccc(I)cc1F` (centres undefined), the Potency result in assay [1], in assay [19], in assay [7], in assay [6] and in assay [17] was “inactive” throughout. Moreover, the Potency in assay [18] was 0.341 µM (active); in assay [4], 0.148 µM (active); in assay [5] it was 11.8 µM (active).
On to `Cc1[nH]c(C=C2C(=O)Nc3ccc(S(=O)(=O)Cc4c(Cl)cccc4Cl)cc32)c(C)c1C(=O)N1CCC[C@H]1CN1CCCC1`, for which the Potency in assay [1] is 27.3 µM (active); in assay [10] it was 18.7 µM (active); in [19], 14.8 µM (active); in [7] it was 14.8 µM (active); in assay [8], 30.6 µM (active); in assay [4] it was 18.7 µM (active). In addition, the Potency in [5] was 23.5 µM (active); in [11], 11.7 µM (active); in assay [12], 13.1 µM (active); in [20] it was 9.27 µM (active); in [14], 9.27 µM (active). For the same compound, the Potency entry in assay [6] is “inactive”.
For the compound `Cc1cccc(C)c1OCC(C)N` (centres undefined), the Potency entry in assay [1], in assay [2], in assay [16], in assay [19], in [3] and in assay [7] was “inactive” throughout. The Potency entry in assay [8], in assay [4], in [6], in assay [9] and in assay [17] was “inactive” each time.
Turning to `COc1cc2ncnc(Nc3ccc(F)c(Cl)c3)c2cc1OCCCN1CCOCC1`, the Potency in assay [1] was 15.7 µM (active) and 19.5 µM (active); in assay [10], 13.6 µM (active); in assay [18] it was 17.5 µM (active) and 27.3 µM (active); in assay [16] it was 34 µM (active); in assay [19], 6.05 µM (active); in [3], 39.5 µM (active). The Potency in [7] is 34 µM (active); in [8] it was 8.85 µM (active) and 17.4 µM (active); in [4], 6.79 µM (active) and 23.7 µM (active); in assay [5], 27 µM (active); in [17], 17.1 µM (active); in [11], 38 µM (active). Also, the Potency was 33.9 µM (active) in assay [20], 42.7 µM (active) in assay [13] and 33.9 µM (active) in assay [14]. Besides, the Potency entry in assay [9] is “inactive”.
In the case of `COc1ccc2c(Oc3ccc(NC(=O)c4c(C)n(CC(C)(C)O)n(-c5ccccc5)c4=O)cc3F)ccnc2c1`, the Potency result in assay [1], in [6], in assay [11], in [13] and in assay [14] was “inactive” throughout. The Potency is 26.4 µM (active) in [10], 21.7 µM (active) in assay [8] and 14.7 µM (active) in assay [12].

Source of the values: PubChem BioAssay (NCATS).
